# Laboratory results reported in PubChem BioAssay (NCI).
# About 83,000 compounds went through this panel and 20% of them were active in at least one assay; those are over-represented in the sample as a whole.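 Negative percent growth values reflect cell death: -40 means 40% of the cells present at the start died, and -100 means all died.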 Active and inactive are the calls of the source. Rule for the calls: active = growth percent below 10; inactive = the rest.
# Test system: MDA-MB-231 breast
# Experiment: NCI-60 one-dose screen, 48 h (100 = growth as untreated, 0 = no growth, -100 = all killed)
# Details: 10 µM
row,SMILES,growth
1,COc1ccc(/C=C/C(=O)c2ccc(NC(=O)CN3C(=O)NC(C)(c4ccccc4)C3=O)cc2)cc1 (stereo not drawn),87% (inactive)
2,Cc1ccc(C(C)C)cc1NC(=O)c1ccccc1O,65.1% (inactive)
3,CC1(c2ccccc2)NC(=O)N(CC(=O)Nc2ccc(C(=O)/C=C/c3ccc(Br)cc3)cc2)C1=O (stereo not drawn),54.3% (inactive)
4,C=C[C@@]12CN3CC[C@]1(O)[C@@](C(=O)OC)(CO2)c1[nH]c2ccccc2c1C3,76.9% (inactive)
5,COc1ccc(/C=C/C(=O)c2ccc(S(=O)(=O)NCCNc3nc(Nc4ccc(F)cc4)nc(N(C)C)n3)cc2)cc1,29% (inactive)
6,O=c1oc2ccccc2cc1-c1csc(N=Nc2c(O)[nH]c3ccc(Br)cc23)n1,56.5% (inactive)
7,O=C(CSc1nnc(-c2c[nH]c3ccccc23)n1-c1ccccc1)Nc1ccc(C(=O)/C=C/c2ccccc2Cl)cc1,78% (inactive)
8,O=C(NO)c1ccc(-c2nc3ccc4[nH]ncc4c3c3c2CCCC3)cc1,-27.6% (active)
9,CS(=O)(=O)Nc1ccc(-c2ccc3c(c2)ncn3-c2ccc(NC(=O)Nc3ccc(Br)cc3)cc2)cc1,13.6% (inactive)
10,O=C(CS(=O)(=O)c1oc(-c2ccc(Cl)cc2)nc1S(=O)(=O)c1ccc(Cl)cc1)N1CCOCC1,-1.43% (active)
11,COc1cc(-c2nc3cc(Cl)c(Cl)cc3[nH]2)ccc1OCc1nnc(-c2ccc(Br)cc2)o1,-38.9% (active)
12,COc1cccc(C(N)=Nc2ccc(OCCCCCCn3cncn3)cc2)c1,13.6% (inactive)
13,COc1cc2c3c(n(CCCn4ccnc4)c(=O)c2cc1OC)-c1nc2c(cc1C3=O)OCO2,84.1% (inactive)
